Test results: PubChem BioAssay (Tox21)
Inconclusive results are not listed. The source made the active and inactive calls. Unless noted, calls follow the shape of the dose curve; as a rule, active = well fitted curve in the direction sought with a large enough effect in the repeat runs; inconclusive = weak or mixed curves; inactive = no such curve, though single readings can be large; an effect the other way counts as inactive or inconclusive.

Key:
[1] = qHTS assay to identify small molecule HDAC inhibitors (AID 1259364); also: top concentration of the series differs between compounds; nearly all actives have a fitted effect of over 45% in size
In short: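 Luminescence from a cell-permeant luminogenic class I/II HDAC substrate reports endogenous deacetylase activity in intact HCT-116 cells treated with compounds for 2 h.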

[2] = qHTS assay to identify small molecule HDAC inhibitors - cell viability counter screen (AID 1259365); also: series mostly up to about 92 µM; nearly all actives have a fitted effect of over 50% in size
In short: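 HCT-116 (wild type), 1,500 cells/well, overnight 37C/5% CO2; compound in DMSO 2hr; CellTiter-Glo 30min RT; luminescence read.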

[3] = qHTS assay to identify small molecule agonists of the sonic hedgehog signaling (Shh) pathway - cell viability counter screen (AID 1259366); also: nearly all actives have a fitted effect of over 50% in size
In short: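 CellTiter-Fluor fluorescence read-out, 1 hr at 37C, added after 23hr compound exposure. Cells: 3T3 Gli1-Luc, an NIH/3T3 clone with stably integrated Gli1-Luc reporter, plated 4hr before compound.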

[4] = qHTS assay to identify small molecule antagonists of the sonic hedgehog signaling (Shh) pathway - cell viability counter screen (AID 1259367); also: nearly all actives have a fitted effect of over 55% in size
In short: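 NIH/3T3-derived Gli1-Luc reporter cells (2,000 per well) rested 4 hr at 37 C, then received DMSO compounds plus conditioned medium. After 23 hr of treatment, CellTiter-Fluor was added for 1 hr at 37C and fluorescence read.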

[5] = qHTS assay to identify small molecule agonists of the sonic hedgehog signaling (Shh) pathway (AID 1259368; calls by dose curve;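 also: NIH/3T3-derived 3T3Gli1-Luc cells carrying a stable Gli1-driven firefly luciferase reporter; series mostly up to about 92 µM; nearly all actives have a fitted effect of over 15% in size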)
In short: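 3T3Gli1-Luc (NIH/3T3 clone, stable Gli1-Luc); 4 hr pre-incubation, then cpd in DMSO 24 hr, 37 C/5% CO2; luciferase reagent 30 min RT; luminescence.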

[6] = qHTS assay to identify small molecule antagonists of the sonic hedgehog signaling (Shh) pathway (AID 1259369; calls by dose curve; also: nearly all actives have a fitted effect of over 45% in size)
In short: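 3T3Gli1-Luc, conditioned-medium-stimulated, 24hr cpd, 37C/5% CO2; Gli1-driven firefly Luc luminescence after 30min RT with luciferase reagent. Cells plated 4hr before cpd.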

[7] = qHTS assay to identify small molecule agonists of the androgen receptor (AR) signaling pathway in the presence of an antagonist - cell viability counter screen (AID 1259379);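 also: MDA-kb2 human breast cancer cells carrying an MMTV luciferase reporter; series mostly up to about 92 µM; nearly all actives have a fitted effect of over 25% in size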
In short: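 Cells: MDA-kb2 (MMTV-luc, AR and GR elements), 3,000/well, 5 hr settle. Added: nilutamide 3.0uM final, then compounds (15 conc.). Incubation: 16 hr, 37C, no CO2. Read-out: CellTiter-Fluor, 1 hr, fluorescence.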

[8] = qHTS assay to identify small molecule agonists of the estrogen receptor beta (ER-beta) signaling pathway - cell viability counter screen (AID 1259380); also: nearly all actives have a fitted effect of over 30% in size
In short: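 HEK293T ER-beta-UAS-bla; 2% CS-FBS; 6 hr pre-plate, 16 hr cpd at 37C/5% CO2; LiveBLAzer read first, then CellTiter-Glo 30 min RT, luminescence.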

[9] = molecular target: Androgen receptor (Homo sapiens) (UniProt P10275); assay: qHTS assay to identify small molecule agonists of the androgen receptor (AR) signaling pathway in the presence of an antagonist (AID 1259381; calls by dose curve; also: nearly all actives have a fitted effect of over 15% in size)
Sequence of Androgen receptor (Homo sapiens) (P10275 whole entry, looked up): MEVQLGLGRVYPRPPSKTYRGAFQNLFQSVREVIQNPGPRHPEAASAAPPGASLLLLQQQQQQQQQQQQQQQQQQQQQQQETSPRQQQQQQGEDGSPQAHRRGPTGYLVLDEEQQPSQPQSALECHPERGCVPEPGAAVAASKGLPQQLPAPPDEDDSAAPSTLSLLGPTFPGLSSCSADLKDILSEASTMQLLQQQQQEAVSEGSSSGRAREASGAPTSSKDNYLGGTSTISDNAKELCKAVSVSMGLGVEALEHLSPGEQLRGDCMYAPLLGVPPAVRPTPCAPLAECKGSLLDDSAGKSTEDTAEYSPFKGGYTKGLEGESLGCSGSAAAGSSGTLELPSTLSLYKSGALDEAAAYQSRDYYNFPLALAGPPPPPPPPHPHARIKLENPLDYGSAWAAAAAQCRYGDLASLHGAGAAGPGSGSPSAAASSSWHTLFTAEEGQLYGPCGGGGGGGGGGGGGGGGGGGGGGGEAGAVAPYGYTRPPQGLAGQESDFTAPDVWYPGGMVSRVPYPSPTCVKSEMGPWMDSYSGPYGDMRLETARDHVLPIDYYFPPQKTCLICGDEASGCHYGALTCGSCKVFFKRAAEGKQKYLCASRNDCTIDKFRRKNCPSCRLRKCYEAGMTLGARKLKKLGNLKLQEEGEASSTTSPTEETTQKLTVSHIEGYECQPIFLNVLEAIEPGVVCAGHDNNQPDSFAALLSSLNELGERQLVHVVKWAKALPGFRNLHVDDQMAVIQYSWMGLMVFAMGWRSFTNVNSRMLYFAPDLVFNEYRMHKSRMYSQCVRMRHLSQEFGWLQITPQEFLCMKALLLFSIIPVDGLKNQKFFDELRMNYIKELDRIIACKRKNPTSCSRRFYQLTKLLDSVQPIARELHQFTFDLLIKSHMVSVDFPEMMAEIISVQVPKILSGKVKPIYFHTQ
In short: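 MDA-kb2 cells, 3,000/well, rested 5hr at 37C/0% CO2 → nilutamide 3.0uM final or buffer → compounds, 15 conc. → 16hr at 37C → ONE-Glo, 30min RT → luminescence.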

[10] = qHTS assay to identify small molecule antagonists of the estrogen receptor beta (ER-beta) signaling pathway - cell viability counter screen (AID 1259382); also: series mostly up to about 92 µM; nearly all actives have a fitted effect of over 55% in size
In short: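 Cells: ER-beta-UAS-bla HEK293T, 2,000/well, 2% CS-FBS, 6 hr settle. Cpd + E2 (1nM final), 16 hr, 37C/5% CO2. Bla FRET substrate 2 hr RT, then CellTiter-Glo 30 min RT, luminescence.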

[11] = qHTS assay to identify small molecule agonists or antagonists of the thyroid stimulating hormone receptor (TSHR) signaling pathway - wild type cell line counter screen (AID 1259384; calls by dose curve)
In short: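 Wild-type HEK293 cells were plated 18 h at 37 C/5% CO2, pin-dosed with compound plus Ro20-1724 medium, held 30 min at room temperature, then given cAMP-d2 and anti-cAMP-cryptate; fluorescence was read after 1 h. Fifteen concentrations, triplicate.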

[12] = molecular target: Thyrotropin receptor (Homo sapiens) (UniProt P16473); assay: qHTS assay to identify small molecule antagonists of the thyroid stimulating hormone receptor (TSHR) signaling pathway (AID 1259385; calls by dose curve; also: nearly all actives have a fitted effect of over 20% in size)
Sequence of Thyrotropin receptor (Homo sapiens) (P16473 whole entry, looked up): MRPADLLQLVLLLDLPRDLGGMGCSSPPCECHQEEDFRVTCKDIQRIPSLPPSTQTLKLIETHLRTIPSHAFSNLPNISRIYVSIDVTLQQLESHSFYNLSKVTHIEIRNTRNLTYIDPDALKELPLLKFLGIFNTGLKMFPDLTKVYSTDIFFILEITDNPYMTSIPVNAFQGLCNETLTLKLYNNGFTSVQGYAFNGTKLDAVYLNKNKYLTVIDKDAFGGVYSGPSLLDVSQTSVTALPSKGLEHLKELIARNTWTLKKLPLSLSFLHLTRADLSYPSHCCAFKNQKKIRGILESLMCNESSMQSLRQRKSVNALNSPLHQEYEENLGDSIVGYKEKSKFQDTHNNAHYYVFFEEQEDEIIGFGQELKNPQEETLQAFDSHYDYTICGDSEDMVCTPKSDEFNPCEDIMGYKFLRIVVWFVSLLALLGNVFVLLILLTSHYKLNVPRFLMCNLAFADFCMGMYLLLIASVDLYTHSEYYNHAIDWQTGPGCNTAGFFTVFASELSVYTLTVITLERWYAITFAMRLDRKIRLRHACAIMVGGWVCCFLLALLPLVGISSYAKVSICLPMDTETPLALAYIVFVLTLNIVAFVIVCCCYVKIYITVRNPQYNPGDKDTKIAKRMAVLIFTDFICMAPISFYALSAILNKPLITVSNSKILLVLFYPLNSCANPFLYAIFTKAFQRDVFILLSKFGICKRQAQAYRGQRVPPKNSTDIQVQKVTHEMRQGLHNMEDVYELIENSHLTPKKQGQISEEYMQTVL
In short: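 TSHR-HEK293 cells were plated and held 18 h at 37C/5% CO2, then given compound plus Ro20-1724 and stimulated with TSH at 1.5 ng/mL final. After 30 min at room temperature, cAMP was detected with cAMP-d2/anti-cAMP-cryptate (1 h) by fluorescence.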

[13] = molecular target: Progesterone receptor (Homo sapiens) (UniProt P06401); assay: qHTS assay to identify small molecule agonists of the progesterone receptor (PR) signaling pathway (AID 1346784; calls by dose curve; also: nearly all actives have a fitted effect of over 30% in size)
Sequence of Progesterone receptor (Homo sapiens) (P06401 whole entry, looked up): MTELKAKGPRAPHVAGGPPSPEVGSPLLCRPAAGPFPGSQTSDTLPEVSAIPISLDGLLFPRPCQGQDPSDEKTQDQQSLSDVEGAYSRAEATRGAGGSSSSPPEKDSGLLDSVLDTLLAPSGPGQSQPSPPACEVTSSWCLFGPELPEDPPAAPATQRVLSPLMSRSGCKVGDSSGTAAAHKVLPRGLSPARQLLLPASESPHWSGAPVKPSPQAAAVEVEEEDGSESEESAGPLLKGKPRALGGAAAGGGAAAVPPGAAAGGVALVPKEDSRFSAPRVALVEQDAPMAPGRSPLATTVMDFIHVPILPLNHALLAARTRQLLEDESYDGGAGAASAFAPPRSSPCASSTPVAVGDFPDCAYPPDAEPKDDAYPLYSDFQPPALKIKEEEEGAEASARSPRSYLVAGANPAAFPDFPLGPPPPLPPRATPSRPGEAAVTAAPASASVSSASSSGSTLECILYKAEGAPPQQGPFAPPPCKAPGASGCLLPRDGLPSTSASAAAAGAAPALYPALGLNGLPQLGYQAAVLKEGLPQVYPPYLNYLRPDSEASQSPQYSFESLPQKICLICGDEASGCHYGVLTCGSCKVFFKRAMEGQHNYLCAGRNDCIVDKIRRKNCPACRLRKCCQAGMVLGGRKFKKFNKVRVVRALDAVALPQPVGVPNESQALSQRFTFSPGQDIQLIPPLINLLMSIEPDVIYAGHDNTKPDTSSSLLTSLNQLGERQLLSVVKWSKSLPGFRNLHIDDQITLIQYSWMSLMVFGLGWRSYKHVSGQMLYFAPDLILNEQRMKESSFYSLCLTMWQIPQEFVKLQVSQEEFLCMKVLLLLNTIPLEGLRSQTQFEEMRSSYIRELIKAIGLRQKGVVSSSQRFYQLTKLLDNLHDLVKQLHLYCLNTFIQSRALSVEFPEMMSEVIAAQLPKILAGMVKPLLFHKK
In short: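 HEK 293T PR-UAS-bla reporter cells, 2% charcoal-stripped FBS; 6 hr settle at 37C/5% CO2, compound (DMSO) 16 hr, LiveBLAzer B/G FRET substrate 2 hr RT, fluorescence intensity read.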

[14] = molecular target: Progesterone receptor (Homo sapiens) (UniProt P06401); assay: qHTS assay to identify small molecule antagonists of the progesterone receptor (PR) signaling pathway (AID 1346795; active = well fitted inhibition curve with a large enough effect in the signal ratio in the repeat runs, not every such curve was filed as active; the % refers to the signal ratio)
In short: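 Beta-lactamase reporter, HEK293T PR-UAS-bla line; 2% charcoal-stripped FBS; 6 hr pre-incubation, 37C/5% CO2. Compound + R5020 1 nM final, 16 hr. LiveBLAzer B/G FRET substrate, 2 hr RT; fluorescence intensity read.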

[15] = qHTS assay to identify small molecule antagonists of the progesterone receptor (PR) signaling pathway - cell viability counter screen (AID 1346798); also: series mostly up to about 92 µM; nearly all actives have a fitted effect of over 50% in size
In short: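 Luminescence readout (CellTiter-Glo, 30 min, RT) of viability in PR-UAS-bla HEK293T cells exposed to compound and R5020 agonist for 16 hr at 37C, 5% CO2; run in the same wells as the beta-lactamase reporter read.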

[16] = qHTS assay to identify small molecule agonists of the progesterone receptor (PR) signaling pathway - cell viability counter screen (AID 1346799; calls by dose curve; also: nearly all actives have a fitted effect of over 45% in size)
In short: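 HEK293T PR-UAS-bla, 3,000 cells/well, 2% charcoal-stripped FBS; 6 h settle, compound 16 h at 37C/5% CO2; LiveBLAzer 2 h RT, then CellTiter-Glo 30 min RT, luminescence read.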

[17] = molecular target: Estrogen receptor beta (Homo sapiens) (UniProt Q92731); assay: qHTS assay to identify small molecule antagonists of the estrogen receptor beta (ER-beta) signaling pathway (AID 1259378; active = well fitted inhibition curve with a large enough effect in the signal ratio in the repeat runs, not every such curve was filed as active; the % refers to the signal ratio)
Sequence of Estrogen receptor beta (Homo sapiens) (Q92731 whole entry, looked up): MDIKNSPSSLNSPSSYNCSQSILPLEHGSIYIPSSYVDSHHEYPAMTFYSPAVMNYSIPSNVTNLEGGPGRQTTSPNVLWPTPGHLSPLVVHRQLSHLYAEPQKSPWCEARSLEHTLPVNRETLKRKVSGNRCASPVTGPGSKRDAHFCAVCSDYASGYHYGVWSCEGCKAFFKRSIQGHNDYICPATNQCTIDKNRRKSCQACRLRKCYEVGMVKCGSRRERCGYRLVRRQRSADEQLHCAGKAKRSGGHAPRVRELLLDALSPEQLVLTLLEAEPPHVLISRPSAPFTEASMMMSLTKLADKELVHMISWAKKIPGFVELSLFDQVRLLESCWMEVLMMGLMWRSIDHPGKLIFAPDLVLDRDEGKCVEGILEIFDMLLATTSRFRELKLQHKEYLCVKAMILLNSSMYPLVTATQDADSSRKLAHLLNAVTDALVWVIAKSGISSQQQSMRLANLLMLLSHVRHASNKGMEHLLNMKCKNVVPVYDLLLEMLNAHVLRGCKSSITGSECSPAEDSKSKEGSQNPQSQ
In short: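 ER-beta-UAS-bla HEK293T (GripTite) cells in 2% charcoal-stripped FBS medium were preincubated 6 hr at 37C, dosed with compound, then stimulated with 1 nM E2 (final) for 16 hr; beta-lactamase reporter read by B/G FRET fluorescence after 2 hr substrate loading.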

[18] = qHTS assay to identify small molecule agonists of the estrogen receptor alpha (ER-alpha) signaling pathway in the presence of an antagonist - cell viability counter screen (AID 1259386);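 also: series mostly up to about 92 µM; cells exposed to compounds for 22 h at 37 °C before the viability read; nearly all actives have a fitted effect of over 30% in size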
In short: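 VM7Luc4E2, stripped-serum pre-culture 5 d; 24hr plating; +ICI-182,780 10.0nM final; cpds 15 conc, 22hr, 37C/5% CO2; CellTiter-Fluor added at 21hr, fluorescence 1hr later.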

[19] = molecular target: Estrogen receptor (Homo sapiens) (UniProt P03372); assay: qHTS assay to identify small molecule agonists of the estrogen receptor alpha (ER-alpha) signaling pathway in the presence of an antagonist (AID 1259383; calls by dose curve; also: top concentration of the series differs between compounds; nearly all actives have a fitted effect of over 15% in size)
Sequence of Estrogen receptor (Homo sapiens) (P03372 whole entry, looked up): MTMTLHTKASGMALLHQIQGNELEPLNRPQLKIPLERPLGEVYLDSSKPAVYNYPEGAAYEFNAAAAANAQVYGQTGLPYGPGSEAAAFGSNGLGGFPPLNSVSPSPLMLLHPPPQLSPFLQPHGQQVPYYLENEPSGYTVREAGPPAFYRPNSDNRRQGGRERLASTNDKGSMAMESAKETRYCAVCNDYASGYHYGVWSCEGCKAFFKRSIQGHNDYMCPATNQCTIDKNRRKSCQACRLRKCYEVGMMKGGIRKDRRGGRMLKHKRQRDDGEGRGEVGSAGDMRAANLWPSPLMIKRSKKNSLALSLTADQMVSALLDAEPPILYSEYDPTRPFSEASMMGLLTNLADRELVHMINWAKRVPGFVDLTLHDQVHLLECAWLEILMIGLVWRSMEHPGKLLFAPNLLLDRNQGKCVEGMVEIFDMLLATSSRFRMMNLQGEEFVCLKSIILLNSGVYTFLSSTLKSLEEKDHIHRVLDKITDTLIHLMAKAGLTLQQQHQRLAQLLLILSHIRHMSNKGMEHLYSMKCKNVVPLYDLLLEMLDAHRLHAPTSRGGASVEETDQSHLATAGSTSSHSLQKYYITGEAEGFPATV
In short: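 VM7Luc4E2, endog. ER-alpha + 4×ERE-luc; charcoal-stripped FBS, phenol red-free, 5 d; 24hr plating; +10.0nM ICI-182,780 (final); cpds 15 conc, 22hr, 37C/5% CO2; ONE-Glo luminescence.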

[20] = molecular target: Estrogen receptor beta (Homo sapiens) (UniProt Q92731); assay: qHTS assay to identify small molecule agonists of the estrogen receptor beta (ER-beta) signaling pathway (AID 1259377; active = well fitted activation curve with a large enough effect in the signal ratio in the repeat runs, not every such curve was filed as active; the % refers to the signal ratio)
In short: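 Beta-lactamase reporter readout: fluorescence of LiveBLAzer B/G FRET substrate after 2 h at room temperature, following 16 h compound treatment of ER-beta-UAS-bla HEK293T cells at 37C in 2% charcoal-stripped FBS medium.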
% is scaled to controls: 0 for no effect and ±100 for the full control effect.

COC(C)(OC)OC
inactive: Potency [1] | outcome [2] | outcome [3] | outcome [4] | outcome [5] | Potency [6] | outcome [7] | outcome [8] | outcome [9] | outcome [10] | outcome [11] | outcome [12] | Potency [13] | Potency [14] | outcome [15] | outcome [16]

CC1(C)Oc2ccc(C#N)cc2[C@@H](N2CCCC2=O)[C@@H]1O
inactive: Potency [1] | outcome [2] | outcome [3] | outcome [4] | outcome [5] | Potency [6] | Potency [17] | outcome [7] | outcome [8] | outcome [10] | outcome [11] | outcome [12] | outcome [18] | Potency [13] | Potency [14] | outcome [16]

CC(C)COC(=O)c1ccccc1
inactive: Potency [1] | outcome [2] | outcome [3] | outcome [4] | outcome [5] | Potency [6] | outcome [7] | outcome [8] | outcome [9] | outcome [10] | Potency [19] | outcome [11] | outcome [12] | outcome [18] | Potency [13]

CCCSSCCC
inactive: Potency [1] | outcome [2] | outcome [3] | outcome [4] | outcome [5] | Potency [6] | Potency [17] | outcome [7] | outcome [8] | outcome [10] | Potency [19] | outcome [12] | outcome [18] | Potency [14] | outcome [15] | outcome [16]

OCCN1CCOCC1
inactive: Potency [1] | outcome [2] | outcome [3] | outcome [4] | outcome [5] | Potency [6] | Potency [17] | outcome [7] | outcome [8] | outcome [10] | outcome [12] | outcome [18] | Potency [14] | outcome [15] | outcome [16]

CC1CC(=O)CC(C)(C)C1 (stereo not given)
inactive: Potency [1] | outcome [2] | outcome [3] | outcome [4] | outcome [5] | Potency [6] | outcome [7] | outcome [10] | Potency [19] | outcome [11] | outcome [18] | Potency [13] | Potency [14] | outcome [15] | outcome [16]

C=CCCCCCCCC
inactive: Potency [1] | outcome [2] | outcome [3] | outcome [4] | outcome [5] | Potency [6] | outcome [7] | outcome [8] | outcome [10] | outcome [11] | outcome [12] | outcome [18] | Potency [13] | outcome [15] | outcome [16]

CCCCCCCCCCCCCCCCCCOCCO
inactive: activity change, negative = inhibition [1] -2.36% [at 19 µM] | activity change, negative = cytotoxicity [2] 0.0538% [at 19 µM] | viability change, negative = cytotoxic [3] 1.32% [at 19 µM] | viability change, negative = cytotoxic [4] -0.0007% [at 19 µM] | activity change [5] -0.0679% [at 18.9 µM] | activation [20] -0.0155% [at 19 µM] | activity, negative = inhibition [17] 4.09% [at 19 µM] | activity change, negative = cytotoxicity [7] -11.2% [at 19 µM] | activity change, negative = cytotoxicity [8] -1.63% [at 19 µM] | activity change, negative = cytotoxicity [10] 4.32% [at 19 µM] | activation [19] -1.02% [at 19 µM] | activity change, negative = inhibition [12] -0.175% [at 19 µM] | activity change, negative = cytotoxicity [18] 0.983% [at 19 µM] | activation [13] 3.24% [at 19 µM] | activity change, negative = inhibition [14] -1.49% [at 18.9 µM]

COC(=O)CCCCC(=O)O
inactive: Potency [1] | outcome [2] | outcome [3] | outcome [4] | outcome [5] | Potency [6] | outcome [7] | outcome [8] | outcome [10] | outcome [11] | Potency [13] | Potency [14] | outcome [15] | outcome [16]

O=C(CCCCC(=O)Nc1c(I)cc(I)c(C(=O)O)c1I)Nc1c(I)cc(I)c(C(=O)O)c1I
inactive: Potency [1] | outcome [2] | outcome [3] | outcome [4] | outcome [5] | Potency [6] | outcome [7] | outcome [10] | Potency [19] | outcome [12] | outcome [18] | Potency [13] | Potency [14] | outcome [16]

C#CCN[C@@H]1CCc2ccccc21
inactive: Potency [1] | outcome [2] | outcome [3] | outcome [4] | Potency [6] | Potency [20] | Potency [17] | outcome [7] | outcome [8] | outcome [9] | outcome [10] | Potency [19] | outcome [11] | outcome [12] | outcome [18] | Potency [14] | outcome [15] | outcome [16]

CC(=O)CCC1=C(C)CCCC1(C)C
inactive: Potency [1] | outcome [2] | outcome [3] | outcome [4] | outcome [5] | Potency [20] | Potency [17] | outcome [7] | outcome [10] | Potency [19] | outcome [11] | outcome [18] | Potency [13] | outcome [15] | outcome [16]

OC[C@@H](O)C(O)[C@@H](O)CO (stereo not given in full)
inactive: Potency [1] | outcome [2] | outcome [3] | outcome [4] | outcome [5] | Potency [6] | outcome [7] | outcome [8] | outcome [10] | outcome [11] | outcome [12] | outcome [18] | Potency [13] | Potency [14] | outcome [15] | outcome [16]
